Data published in PubChem BioAssay (NCATS).
Results filed as inconclusive are left out. A number with no mark means an inactive call. Calls of active or inactive are those of the source. Calls come from the whole dose curve; as a rule, active = well fitted cell-killing curve with a large enough effect; inconclusive = small, poorly fitted or top-dose-only effect, or effect the other way; inactive = flat fitted curve, though single readings scatter. Peptide text beside a SMILES is read from it.

assay: qHTS assay for cell viability of the p53RE-bla HCT-116 cell line (AID 743292); settings: p53RE-bla HCT-116 viability, ATP luminescence, 16 h; series mostly up to 95 µM; activity change, negative = cytotoxicity: at the top concentration; note: nearly all actives have a fitted effect of over 55% in size
Description: U.S. Tox21 Program National Center for Advancing Translational Sciences [NCATS] NIH Chemical Genomics Center [NCGC] U.S. Environmental Protection Agency [EPA] National Institutes of Environmental Health Sciences [NIEHS] National Toxicology Program [NTP] U.S. Food and Drug Administration [FDA] Tox21 Assay Overview: The CellTiter-Glo Luminescent Cell Viability Assay (Promega, Madison, WI) is a homogeneous method to determine the number of viable cells in culture based on quantitation of the ATP present, which signals the presence of metabolically active cells. This cell viability assay was used to screen environmental chemicals in the CellSensor p53RE-bla HCT-116 cell line (Invitrogen).
Tox21 Assay Protocol Summary: Cell viability after compound treatment was measured using a luciferase-coupled ATP quantitation assay (CellTiter-Glo viability assay, Promega, Madison, WI) in CellSensor p53RE-bla HCT-116 cell line (Invitrogen). Total intracellular ATP content corresponds to the number of metabolically competent cells after compound treatment. The cells were dispensed at 4,000 cells/5 uL/well in 1,536-well white/solid bottom assay plates using a Flying Reagent Dispenser (Aurora Discovery, San Diego, CA). The cells were incubated for 5 h at 37 C, followed by the addition of 23 nL of compounds dissolved in DMSO, positive controls or DMSO only using a pintool work station (Kalypsys, San Diego, CA). The assay plates were incubated for 16 h at 37 C, followed by the addition of 5 uL/well of CellTiter-Glo reagent. After 30 min incubation at room temperature, the luminescence intensity of the plates was measured using a ViewLux plate reader (PerkinElmer, Shelton, CT).
% is set by controls: 0 for no effect and ±100 for the full control effect; potency is the fitted concentration of half-maximal effect.

SMILES	activity change, negative = cytotoxicity [%]	Potency
COc1cc(OC)c(C(=O)CCCN2CCCC2)c(OC)c1	0.623	–
Nc1nc(Cl)nc2c1ncn2[C@H]1C[C@H](O)[C@@H](CO)O1	-10.9	–
CCCCC(CC)COC(=O)C(C#N)=C(c1ccccc1)c1ccccc1 (stereo unspecified)	-21.7	–
N[C@@H](Cc1cc(I)c(Oc2cc(I)c(O)c(I)c2)c(I)c1)C(=O)O	-1.33	–
COc1c2occc2cc2ccc(=O)oc12	–	inactive
CNC[C@H](O)c1ccc(O)c(O)c1	-2.62	–
NS(=O)(=O)c1cc(C(=O)O)c(NCc2ccco2)cc1Cl	–	inactive
CCc1nc(N)nc(N)c1-c1ccc(Cl)cc1	–	28.2 µM (active)
CN(C)c1ccc2nc3ccc(=[N+](C)C)cc-3sc2c1	–	28.2 µM (active)
CC(=O)N1CCN(c2ccc(OC[C@H]3CO[C@](Cn4ccnc4)(c4ccc(Cl)cc4Cl)O3)cc2)CC1	-27.2	–
Nc1ccc(S(N)(=O)=O)cc1	-0.239	–
Cc1cc(O)c2c(c1)C(=O)c1cc(O)cc(O)c1C2=O	–	31.6 µM (active)
CCN(CC)C(=S)SSC(=S)N(CC)CC	4.37	–
CCCc1cc(=O)[nH]c(=S)[nH]1	–	inactive
CC1(C)NC(=O)N(c2ccc([N+](=O)[O-])c(C(F)(F)F)c2)C1=O	-5.26	–
c1ccc2[nH]c(-c3cscn3)nc2c1	–	inactive
COC(=O)[C@H](Cc1ccccc1)NC(=O)[C@@H](N)CC(=O)O (H-Asp-Phe-OMe)	–	inactive
CC(=O)Nc1ccc(O)cc1	–	inactive
CS(=O)(=O)OCCCCOS(C)(=O)=O	–	inactive
O=c1c(O)c(-c2ccc(O)cc2O)oc2cc(O)cc(O)c12	9.62	–
Cc1ccc(C)c(OCCCC(C)(C)C(=O)O)c1	–	inactive
